“And” between values parts separate entries of the source, which are not always exact repeats. Equal values may be shown once. Inconclusive results are not listed. A call without a number means that no potency is given here. A structure can be active in one record and inactive in another. The source made the active and inactive calls. Calls follow the shape of the dose curve; as a rule, active = well fitted cell-killing curve with a large enough effect in the repeat runs; inconclusive = weak or mixed curves, or effect the other way; inactive = no such curve, though single readings can be large or run the other way.
Potency is read from the fitted curve at half-maximal effect.

This test in a line: Caspase-3/7 induction in CHO-K1 cells by small molecules, qHTS cell viability counter screen (AID 1346979). Also: nearly all actives have a fitted effect of over 35% in size. Conditions: CellTiter-Fluor fluorescence, 17 h; series mostly up to 92.4 µM; activity change, negative = cytotoxicity: at the top concentration. From the text: National Center for Advancing Translational Sciences [NCATS]
NIH Chemical Genomics Center [NCGC]
U.S. Environmental Protection Agency [EPA]
National Institutes of Environmental Health Sciences [NIEHS]
National Toxicology Program [NTP]
U.S. Food and Drug Administration [FDA]
Apoptosis is a process of programmed cell death and plays a central role in the development of multicellular organisms. It is a highly regulated process and induces cell death by activating caspases, which are the members of cysteine aspartic acid-specific protease (caspase) family. Caspases involved in apoptosis are classified by their mechanism of action as initiator caspases (caspase-2, -8, -9 and -10) and executioner caspases (caspase-3, -6, and -7). Inhibition of apoptosis results in number of cancers, autoimmune diseases, inflammatory diseases and viral infection. To identify small molecule compounds that induce apoptosis, a homogeneous, luminescent Caspase-Glo 3/7 assay was used. Wild type CHO-K1 cells were used to screen Tox21 libraries for identifying caspase-3/7 activity inducers. Also cytotoxicity of the compounds was tested in parallel by measuring the cell viability using CellTiter-Fluor assay system in the same wells.
Tox21 Assay Protocol Summary:
CHO-K1 cells were dispensed at 1,500 per well in 5uL of culture medium into white solid bottom 1536-well plates (Corning Life Sciences, Corning, NY) using a Multidrop Combi (Thermo Scientific, Waltham, MA) dispenser. The assay plates were incubated at 37 C and 5% CO2 for 5hr, and then 23nL of compounds dissolved in DMSO and positive control were transferred using a Pintool station (Wako, San Diego, CA). The assay plates were incubated at 37C and 5% CO2 for 17hr. For cytotoxicity read, after 16hr incubation at 37C, 1uL CellTiter-Fluor reagent (Promega Corporation, Madison, WI) was added to each well of the assay plates using Flying Reagent Dispenser (FRD, Aurora Discovery, San Diego, CA). After 1hr incubation at 37C and 5% CO2, the fluorescence signal was quantified using a ViewLux plate reader (PerkinElmer, Shelton, CT).
A general note: Quantitative high-throughput screening tests each substance at several concentrations.
For the molecule `NNc1nncc2ccccc12`, the Potency is 43.3 µM (active) and the activity change, negative = cytotoxicity was -0.255% [at 19 µM] (inactive).

Turning to `CCCCCOC(C)=O`, the Potency entry was “inactive”.

With `CCC(O)OC(O)CC` (stereo not given), the Potency result is “inactive”.

Consider `Oc1cccc2ccccc12`, for which the Potency result is “inactive”.

On to `Nc1cc([N+](=O)[O-])ccc1O`, for which the Potency was 54.5 µM (active) and 60.8 µM (active).

Consider `CC(=O)OCC(=O)[C@@]12N=C(C)O[C@@H]1C[C@H]1[C@@H]3CCC4=CC(=O)C=C[C@]4(C)[C@H]3[C@@H](O)C[C@@]12C`, for which the Potency entry was “inactive”.

As for `CC(C)c1ccc(S(=O)(=O)O)cc1`, the Potency result was “inactive”.

With `COc1ccc(NC(C)=O)cc1N`, the Potency entry was “inactive”.

As for `O=c1[nH]c(=O)n([C@H]2CCCO2)cc1F`, the “activity change, negative = cytotoxicity” value was 8.6% [at 42.5 µM] (inactive).

For `CCCCCCCCCC`, the Potency entry was “inactive”.

Turning to `CCC(O)OCCCOC` (stereo not given), the Potency is 5.59 µM (active) and inactive.

In the case of `Cc1cccc(O)c1`, the Potency result is “inactive”.

As for `O=C(CC(C(=O)OC1CCCCC1)S(=O)(=O)O)OC1CCCCC1` (stereo not given), the Potency entry was “inactive”.

In the case of `OCC(CO)(CBr)CBr`, the Potency result was “inactive”.

Regarding `C=C(C)C(=O)OCCOCCOCCOC(=O)C(=C)C`, the Potency entry was “inactive”.

Take `CC(O)COCC(C)O` (stereo not given): the Potency result is “inactive”.

As to `O=C=NCCCCCCN=C=O`, the Potency was 53.3 µM (active) and inactive.

Regarding `CN(C)CCC(c1ccc(Cl)cc1)c1ccccn1` (stereo not given), the “activity change, negative = cytotoxicity” value is -9.62% (inactive).

For the molecule `c1ccc2c(c1)ccc1ccccc12`, the Potency result is “inactive”.

In the case of `CC1CCC(C(C)C)C(O)C1` (stereo not given), the Potency result was “inactive”.

As to `CCCCC(CC)COC(=O)CS` (stereo not given), the Potency result is “inactive”.

In the case of `O=C(O)CCCC[C@@H]1SC[C@@H]2NC(=O)N[C@@H]21`, the Potency result was “inactive”.

With `CCc1ccc(CCOc2ccc(CC3SC(=O)NC3=O)cc2)nc1` (stereo not given), the “activity change, negative = cytotoxicity” value is -9.24% [at 42.5 µM] (inactive).

For the molecule `O=P(OC(CCl)CCl)(OC(CCl)CCl)OC(CCl)CCl`, the Potency was 30.5 µM (active).

In the case of `O=C(O)[C@H](O)[C@@H](O)[C@H](O)[C@H](O)CO`, the Potency result is “inactive”.

For `O=C(O)c1cc(O)c(O)c(O)c1`, the Potency is 30.9 µM (active).

Take `Cc1cnc(C(=O)NCCc2ccc(S(=O)(=O)NC(=O)NC3CCCCC3)cc2)cn1`: the Potency result was “inactive”.

`c1c[nH]cn1`: the “activity change, negative = cytotoxicity” value was -4.06% (inactive).

Turning to `C#CCN(C)Cc1ccccc1`, the Potency result is “inactive”.

As to `N[C@@H](Cc1cc(I)c(Oc2cc(I)c(O)c(I)c2)c(I)c1)C(=O)O`, the Potency entry is “inactive”.

For `O=C(O)c1ccc2c(c1)C(=O)OC2=O`, the Potency result was “inactive”.

On to `c1ccc(OCCOc2ccccc2)cc1`, for which the Potency result is “inactive”.

On to `CC(=O)Nc1ccccc1`, for which the Potency entry was “inactive”.

Take `C[C@H]1C[C@H]2[C@@H]3CCC4=CC(=O)C=C[C@]4(C)[C@@]3(F)[C@@H](O)C[C@]2(C)[C@@]1(O)C(=O)CO`: the Potency result is “inactive”.

As to `COc1ccc(Cl)cc1C(=O)NCCc1ccc(S(=O)(=O)NC(=O)NC2CCCCC2)cc1`, the Potency entry was “inactive”.

Consider `COc1ccc(Nc2ccccc2)c(C)c1`, for which the Potency entry is “inactive”.

Consider `O=c1[nH]nnc2ccccc12`, for which the Potency result was “inactive”.

For `CC(c1cc2ccccc2s1)N(O)C(N)=O` (stereo not given), the Potency result was “inactive”.

Consider `CC(C)(N)CO`, for which the Potency entry is “inactive”.

These data come from PubChem BioAssay (Tox21).
